This note sets out measurements from PubChem BioAssay (NCI).

About 83,000 compounds went through this panel and 20% of them were active in at least one assay; those are over-represented in the sample as a whole.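 Interpretation: 100, growth as untreated; towards 0, rising growth inhibition; 0, no net growth; 0 to -100, cell death. Compounds scoring below 10 were considered active.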 Unmarked numbers belong to inactive results. Calls of active or inactive are those of the source.

Test systems include SK-MEL-2 melanoma; SN12C renal; UO-31 renal; TK-10 renal; ACHN renal; CAKI-1 renal; A498 renal; CCRF-CEM leukemia; MOLT-4 leukemia; RPMI-8226 leukemia; OVCAR-8 ovarian; OVCAR-5 ovarian; OVCAR-4 ovarian; SK-OV-3 ovarian; IGROV1 ovarian; OVCAR-3 ovarian; HS 578T breast; NCI/ADR-RES ovarian; SR leukemia.
Holding throughout (assay): NCI-60 one-dose screen, 48 h (100 = growth as untreated, 0 = no growth, -100 = all killed)
Common to all, as to conditions: 10 µM unless noted

For the molecule `O=C(CCOCCNC(=O)COc1ccc2c(c1)OCC(c1ccc(F)cc1)C2=O)NCCCC(O)(P(=O)(O)O)P(=O)(O)O` (stereo not drawn), the growth in the test on SK-MEL-2 melanoma was 104%; in the test on SN12C renal, 103%; in the test with UO-31 renal, 95.3%; in the test with TK-10 renal, 114%; with ACHN renal, 102%; in the test with CAKI-1 renal, 94.7%. In addition, the growth in the test on A498 renal was 89%; in the test with CCRF-CEM leukemia it was 96.7%; with MOLT-4 leukemia it was 99.3%; with RPMI-8226 leukemia it was 108%; in the test with OVCAR-8 ovarian it was 104%; in the test with OVCAR-5 ovarian, 103%. Further, the growth is 99.2% in the test on OVCAR-4 ovarian; 108% in the test on SK-OV-3 ovarian; 118% with IGROV1 ovarian; 104% with OVCAR-3 ovarian; 105% in the test on HS 578T breast; 107% in the test on NCI/ADR-RES ovarian.

As to `c1ccc(Nc2cc(-c3cccnc3)[nH]n2)cc1`, the growth with SK-MEL-2 melanoma is 112%; in the test with SN12C renal, 99.3%; in the test on UO-31 renal, 80%; with TK-10 renal, 103%; in the test on ACHN renal it was 91.8%; in the test with CAKI-1 renal it was 90.1%. The growth in the test on A498 renal is 69%; with CCRF-CEM leukemia, 106%; in the test on MOLT-4 leukemia it was 93.6%; in the test on RPMI-8226 leukemia, 103%; in the test with OVCAR-8 ovarian it was 95.8%; with OVCAR-5 ovarian it was 93.6%. The growth with OVCAR-4 ovarian is 96.6%; with SK-OV-3 ovarian it was 92.9%; in the test with IGROV1 ovarian it was 95.7%; in the test with OVCAR-3 ovarian, 100%; in the test on HS 578T breast, 101%; in the test with NCI/ADR-RES ovarian, 105%.

Take `c1ccc(OCc2nnc(-c3ccc(Oc4ccccc4)cc3)o2)cc1`: the growth in the test with SK-MEL-2 melanoma was 91.4%; with SN12C renal it was 99%; in the test with UO-31 renal, 81.7%; with TK-10 renal it was 103%; in the test with ACHN renal, 92.9%; with CAKI-1 renal, 97.1%. The growth in the test on A498 renal is 111%; in the test with CCRF-CEM leukemia it was 96.7%; in the test with MOLT-4 leukemia, 87.6%; in the test on SR leukemia it was 85.8%; in the test with OVCAR-8 ovarian, 99.1%; in the test with OVCAR-5 ovarian, 104%. The growth in the test on OVCAR-4 ovarian is 98.7%; with SK-OV-3 ovarian, 96.9%; in the test on OVCAR-3 ovarian it was 98.3%; in the test on HS 578T breast, 99%; with NCI/ADR-RES ovarian, 96.9%.

With `O=c1cc(SCc2ccccc2)nc[nH]1`, the growth is 111% in the test on SK-MEL-2 melanoma; 120% in the test on SN12C renal; 103% in the test on UO-31 renal; 108% in the test on TK-10 renal; 108% in the test with ACHN renal; 85.6% in the test with CAKI-1 renal. Further, the growth in the test on A498 renal was 113%; with CCRF-CEM leukemia, 98.5%; in the test on MOLT-4 leukemia, 89.4%; in the test with SR leukemia, 127%; in the test on OVCAR-8 ovarian, 117%; in the test with OVCAR-5 ovarian, 93.5%. The growth in the test with OVCAR-4 ovarian is 117%; with SK-OV-3 ovarian, 114%; in the test with IGROV1 ovarian it was 111%; in the test with OVCAR-3 ovarian, 114%; with HS 578T breast, 119%; with NCI/ADR-RES ovarian, 101%.

Consider `Cc1oc2nc[nH]c(=O)c2c1C(=O)/C=C/c1ccc(Br)cc1`, for which the growth in the test with SK-MEL-2 melanoma is 11.9%; in the test on SN12C renal it was 1.76% (active); in the test on UO-31 renal, 19.4%; in the test with TK-10 renal it was 40.9%; in the test with ACHN renal, 1.43% (active); in the test on CAKI-1 renal it was 28.4%. Further, the growth was 23.7% with A498 renal; 6.65% (active) with CCRF-CEM leukemia; 8.42% (active) with MOLT-4 leukemia; -3.59% (active) in the test with RPMI-8226 leukemia; 7.33% (active) in the test with OVCAR-8 ovarian; 22.3% with OVCAR-5 ovarian. The growth with OVCAR-4 ovarian was 36%; with SK-OV-3 ovarian it was 31.5%; in the test with IGROV1 ovarian, 8.79% (active); in the test on HS 578T breast, 24.3%; with NCI/ADR-RES ovarian, -30.5% (active).

For the molecule `COc1ccc2nc(NCCCNCCO)c3sc4ccc(F)cc4c(=O)c3c2c1`, the growth in the test with SK-MEL-2 melanoma was 89%; with SN12C renal, 58.6%; in the test on UO-31 renal it was 38.4%; in the test with TK-10 renal, 69.3%; in the test on ACHN renal it was 39.5%; in the test on CAKI-1 renal, 7.45% (active). Also, the growth was 25.9% in the test with A498 renal; -20.8% (active) in the test with CCRF-CEM leukemia; -10.4% (active) in the test with MOLT-4 leukemia; -35.1% (active) with SR leukemia; 6.89% (active) in the test with OVCAR-8 ovarian; 81.7% in the test with OVCAR-5 ovarian. The growth in the test on OVCAR-4 ovarian was -54.3% (active); with SK-OV-3 ovarian it was 90.1%; in the test with IGROV1 ovarian, 41.3%; with OVCAR-3 ovarian, -64.6% (active); in the test on HS 578T breast, 63.5%; with NCI/ADR-RES ovarian, 30.3%.

Take `CCOC(=O)C1=C(N)Oc2c(sc3c(CC)cccc23)C1c1ccc(F)cc1` (stereo not drawn): the growth was 52.1% in the test on SK-MEL-2 melanoma; 49.1% with SN12C renal; 36.2% in the test on UO-31 renal; 99.1% with TK-10 renal; 34.1% in the test with ACHN renal; 4.96% (active) with CAKI-1 renal. The growth with A498 renal was -3.69% (active); in the test with CCRF-CEM leukemia it was 27.6%; in the test on MOLT-4 leukemia it was 64.2%; in the test with SR leukemia, 27.2%; in the test with OVCAR-8 ovarian, 45.2%; in the test with OVCAR-5 ovarian it was 56.2%. Also, the growth was 58.7% with OVCAR-4 ovarian; 50.6% in the test with SK-OV-3 ovarian; 29.3% in the test with IGROV1 ovarian; 23.9% in the test on HS 578T breast; 32.2% with NCI/ADR-RES ovarian.

As to `O=C(O)c1cn(C2CC2)c2cc(N3CCN(C(=O)Nc4nc(-c5ccccc5)cs4)CC3)c(F)cc2c1=O`, the growth in the test with SK-MEL-2 melanoma is -10.8% (active); in the test with SN12C renal, 4.91% (active); with UO-31 renal it was 5.5% (active); in the test with TK-10 renal it was 26.3%; in the test on ACHN renal, 25.2%; with CAKI-1 renal, 63.6%. Moreover, the growth was -0.916% (active) in the test on A498 renal; 23% in the test on CCRF-CEM leukemia; 22.9% in the test on MOLT-4 leukemia; 4.63% (active) in the test on SR leukemia; 13.8% with OVCAR-8 ovarian; 50.3% in the test with OVCAR-5 ovarian. The growth with OVCAR-4 ovarian is 62.4%; in the test on SK-OV-3 ovarian, 14.7%; in the test on OVCAR-3 ovarian, 7.8% (active); with HS 578T breast, 40.6%; with NCI/ADR-RES ovarian, 76.7%.

Take `c1ccc2cc(C[n+]3ccn(CCCCCCCCCCCCn4cc[n+](Cc5ccc6ccccc6c5)c4)c3)ccc2c1`: the growth in the test on SK-MEL-2 melanoma is -69.9% (active); in the test on SN12C renal, -76.4% (active); with UO-31 renal, 24.2%; in the test with TK-10 renal it was -48.2% (active); in the test with ACHN renal it was 10.5%; with CAKI-1 renal, 41.9%. For the same molecule, the growth in the test on A498 renal was -32.6% (active); in the test with CCRF-CEM leukemia it was -68.3% (active); in the test with MOLT-4 leukemia, -69.7% (active); in the test on SR leukemia, -50% (active); in the test with RPMI-8226 leukemia, -70.7% (active); with OVCAR-5 ovarian, -25.3% (active). For the same molecule, the growth in the test on OVCAR-4 ovarian was -60.1% (active); in the test with SK-OV-3 ovarian, -47.9% (active); with IGROV1 ovarian, -73.8% (active); in the test with OVCAR-3 ovarian, -88.7% (active); with HS 578T breast, -59.2% (active); in the test on NCI/ADR-RES ovarian, 61.7%.
